TDP1 cell noCPT – qHTS for Inhibitors of human tyrosyl-DNA phosphodiesterase 1 (TDP1): qHTS in cells in absence of CPT. DT40 Tdp1-/- hTDP1 cells, no CPT, ATP luminescence, 48 h. Potency, µM (top dose mostly 46.2 µM), for the others: at the top dose activity change, negative = growth inhibition, hits mostly inhibitors. 15% of 420,000 active; also: potency is read from the fitted curve at half-maximal effect; % is scaled to controls: 0 for no effect and ±100 for the full control effect; nearly all actives have a fitted effect of over 55% in size
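Compound effects on proliferation are scored in DT40 Tdp1-/-;hTDP1 cells in the absence of CPT. ATP levels (CellTiter-Glo luminescence) are recorded after a ≥48 hr, 37 °C incubation.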
IL-1B inflam inh – qHTS for Inhibitors of Inflammasome Signaling: IL-1-beta AlphaLISA Primary Screen; 4.7% of 360,000 active; activity change, % at 57.5 µM; AID 743279, 2014; THP-1 LPS/ATP IL-1B secretion, AlphaLISA, 16 h; hits give low values; in the data active = activity change below about -50%; inconclusive = mostly about -30% to -49%; also: % is scaled to controls: 0 for no effect and ±100 for the full control effect
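THP-1 cells pretreated 1 hr with compounds (up to 57.5 uM final), then stimulated with LPS (250 ng/mL final) plus ATP (1.25 mM final); secreted IL-1B measured by AlphaLISA after 16 hr, decreased signal indicating inhibition.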
HepG2 tox – qHTS for Inhibitors of TGF-b: Cytotox Counterscreen; AID 588856, 2011; 0.76% of 410,000 active; Potency, µM (titrated, usually from 46.1 µM), for the others: at the highest dose activity change, negative = cytotoxicity, actives largely listed as cytotoxic; HepG2 CAGA-GFP viability, ATP luminescence, 18 h; also: potency is read from the fitted curve at half-maximal effect
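CellTiter-Glo luminescence gave cytotoxicity after 18 hours at 37 degrees C. The cells were HepG2 CAGA-GFP in 1% FBS DMEM, stimulated with 500 pg/mL TGF-beta after compound addition. %Activity was normalised to no-cell wells (complete cell-killing) and DMSO (no toxicity), and curves were fitted and classified.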
TDP1 block – qHTS Assay for Inhibitors of Tyrosyl-DNA Phosphodiesterase (TDP1). recombinant TDP1, AlphaScreen DNA substrate cleavage. 0.28% of 350,000 active. Tyrosyl-DNA phosphodiesterase 1 (Homo sapiens), Q9NUW8. Potency, µM (highest dose often 130 µM), without a hit: at the top dose activity change, negative = inhibition, actives largely listed as inhibitors; also: potency is read from the fitted curve at half-maximal effect; % is scaled to controls: 0 for no effect and ±100 for the full control effect; nearly all actives have a fitted effect of over 40% in size
Target sequence (Q9NUW8 whole entry, looked up): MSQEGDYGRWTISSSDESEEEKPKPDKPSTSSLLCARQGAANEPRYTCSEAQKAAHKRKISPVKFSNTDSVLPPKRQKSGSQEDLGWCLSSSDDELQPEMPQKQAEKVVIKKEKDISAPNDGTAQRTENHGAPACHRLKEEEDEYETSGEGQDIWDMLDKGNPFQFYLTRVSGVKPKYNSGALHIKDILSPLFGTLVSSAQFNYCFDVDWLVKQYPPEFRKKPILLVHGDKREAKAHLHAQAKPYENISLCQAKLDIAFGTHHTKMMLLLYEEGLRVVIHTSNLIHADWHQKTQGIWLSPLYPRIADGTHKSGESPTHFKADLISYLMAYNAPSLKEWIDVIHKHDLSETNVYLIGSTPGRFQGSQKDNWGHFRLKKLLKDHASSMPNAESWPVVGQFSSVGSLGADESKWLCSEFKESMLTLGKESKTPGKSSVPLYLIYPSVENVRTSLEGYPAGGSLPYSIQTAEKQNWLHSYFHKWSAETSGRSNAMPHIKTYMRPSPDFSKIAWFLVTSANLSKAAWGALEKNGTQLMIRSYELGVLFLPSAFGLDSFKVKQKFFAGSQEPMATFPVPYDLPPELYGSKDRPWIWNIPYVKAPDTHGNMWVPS
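AlphaScreen read-out: signal falls as enzyme removes the 3' tyrosine-FITC from a 5'-biotinylated DNA oligo (15 nM, 5 min, RT). Enzyme was E. coli-made recombinant Tdp1 at 1 nM, exposed to compound for 15 min beforehand; beads 10 ug/ml, 10 min.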
TDP1 cell CPT – qHTS for Inhibitors of human tyrosyl-DNA phosphodiesterase 1 (TDP1): qHTS in cells in presence of CPT; AID 686979, 2013; 12% of 420,000 active; chicken DT40 Tdp1-/-;hTDP1 cells + 20 nM CPT, ATP luminescence, 48 h; Potency, µM (titrated, usually from 46.2 µM), without a hit: at the top dose activity change, negative = growth inhibition, actives largely listed as inhibitors; also: potency is read from the fitted curve at half-maximal effect; % is scaled to controls: 0 for no effect and ±100 for the full control effect; nearly all actives have a fitted effect of over 55% in size
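Chicken DT40 Tdp1-/- cells stably complemented with human TDP1 were seeded at 400 cells/well in medium containing 20 nM camptothecin, exposed to pin-transferred compounds, and grown at 37 °C for at least 48 hr. Viability was read as ATP luminescence.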
TGFb inhibitor – qHTS for Inhibitors of TGF-b | HepG2 CAGA-GFP TGF-b/SMAD3 reporter, GFP fluorescence, 18 h; TGF-beta stimulated, 500 pg/mL final | 1.2% of 410,000 active | Potency, µM (series often up to 46.1 µM), without a hit: at the highest dose activity, negative = inhibition, actives largely listed as inhibitors; also: potency is read from the fitted curve at half-maximal effect; % is scaled to controls: 0 for no effect and ±100 for the full control effect; nearly all actives have a fitted effect of over 65% in size
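HEPG2 CAGA-GFP reporter cells (1000/well, DMEM with 1% FBS) received compounds, then recombinant TGF-beta at 500 pg/mL final for 18 hours at 37 degrees C. Per-cell GFP summed per well was normalised to unstimulated and stimulated DMSO controls before curve fitting.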
Numbers without * were called inactive; ? = inconclusive; / = no result shown; [ ] = dose if it differs, or a comment. Shown are actives, neighbours in structure and some others; about 19% of the full set was active somewhere. Unless noted, calls follow the shape of the dose curve; as a rule, active = well fitted curve in the direction sought with a large enough effect; inconclusive = small, poorly fitted or top-dose-only effect, or another doubt; inactive = no such curve, though single readings can be large; an effect the other way counts as inactive or inconclusive.

SMILES	TDP1 cell noCPT	IL-1B inflam inh	HepG2 tox	TDP1 block	TDP1 cell CPT	TGFb inhibitor
COc1ccc(S(=O)(=O)N(CCc2ccccc2)CC(=O)Nc2cc(Cl)ccc2C)cc1	?	/	-19%	5%[12.3 µM]	?	-26%
COC(=O)CCC(=O)c1ccc(OC)c(Cl)c1	/	/	/	-4%	/	/
Cc1cccc2nc(-c3ccccn3)c(Nc3ccc(F)cc3)n12	18µM*	/	-53%	13%	12µM*	?
Cc1ccc(C)c(NC(=S)N2CCN(c3cccc(C(F)(F)F)c3)CC2)c1	-29%	15	-20%	4%	?	0%
CC(=O)c1ccc(N2CCN(C(=O)c3cc(-c4ccc5c(c4)OCO5)nc4ccccc34)CC2)cc1	23µM*	-2	1%	5%	?	1%
COc1cc(CNC2CCCC2)cc(Cl)c1OCc1ccc(F)cc1	15µM*	?	-93%	6%	?	-26%
COC(=O)N1CCN(c2ccc(Cl)c(Cl)c2)CC1	?	-7	-27%	-1%	?	-4%
O=C(N/N=C/c1ccccc1O)C1SCCCS1	6.5µM*	226	-41%	3%	12µM*	?
CN(C)c1ccc(C(=O)NCc2ccc3c(c2)CCN3C(=O)c2ccccc2)cc1	?	/	-11%	6%	16µM*	9%
Cc1ccc2c(c1)c1c3n2CCN(CC(O)CNC(C)C)C3CCC1 (centres undefined)	?	-57*	-14%	/	?	16%
COc1cc(/C=N/NC(=O)c2ccc(CN3C(=O)c4cccc5cccc3c45)cc2)cc(OC)c1O	?	40	-1%	0%	13µM*	?
O=C(OCc1c(-c2ccccc2)ncc2ccccc12)c1ccc(Br)cc1	13µM*	18	2%	0%	-25%	-1%
COc1ccc(CN2C(=O)C(C)Oc3ccccc32)cc1 (centres undefined)	?	-3	4%	/	-1%	3%
COc1ccc(CNC(=O)CN(C(=O)c2cc3sccc3n2C)C2CCCC2)cc1	13µM*	?	-15%	4%	?	-5%
CCCCNC(=O)C1CC(c2cccc([N+](=O)[O-])c2)=NO1 (centres undefined)	-15%	0	-1%	-3%	-10%	-1%
COc1ccccc1CNS(=O)(=O)c1c(C(=O)N2CCCCC2)c(C)n(C)c1C	13%	-11	1%	3%	-22%	11%
CCc1cccc(CC)c1-n1nnc2c(sc3nc(C)cc(C)c32)c1=O	?	/	-5%	5%	?	3%
O=C(O)Cn1nc(-c2ccccc2)oc1=O	-4%	7	8%	4%	1%	-5%
CCOC(=O)c1c(C)oc2nc(C)nc(N3CCN(c4cc(Cl)ccc4C)CC3)c12	21µM*	/	-20%	-1%	4.6µM*	?
CC12C=C(/C=C/C=C/c3ccco3)C(C)(C1)C(/C=C/c1ccco1)CC2=O (centres undefined)	/	/	/	2µM*	/	/
Cc1cc(C(=O)Nc2cccc(-c3nc(CNC(=O)c4ccccc4C(F)(F)F)c(C)o3)c2)c(C)o1	21µM*	/	/	/	?	/
O=C(/C=C/c1cccs1)N1CCOCC1	-22%	-5	-1%	4%	-18%	11%
N#CC1=C(SCC(=O)NC2CCCCC2)NC(=O)CC1c1ccco1 (centres undefined)	-17%	-4	8%	3%	?	3%
O=C(CCC(=O)N1CC2CCCN2c2ccccc21)NCc1ccccc1 (centres undefined)	?	/	-2%	5%	?	15%
COc1cccc(NC(=S)NN2CCN(C)CC2)c1	0%	21	-1%	4%	29µM*	4%
SMILES	TDP1 cell noCPT	IL-1B inflam inh	HepG2 tox	TDP1 block	TDP1 cell CPT	TGFb inhibitor
O=C(c1n[nH]c2c1CCCC2)N1CCOc2ccc(C(O)C(c3ccccc3)c3ccccc3)cc2C1 (centres undefined)	?	/	/	/	19%[9.04 µM]	/
C=C1C=C(Br)C2(OCCCO2)[C@H]2OC12 (some centres undefined)	/	/	/	7%[21 µM]	/	/
Cc1ccc2nc(C3CCCCC3)c(CC(C)(C)C)n2c1	16µM*	33	-25%	/	?	?
COc1cc(/C=N/NC(=O)CC23CC4CC(CC(C4)C2)C3)cc(Br)c1OCC(=O)N(C)C	18µM*	-25	-11%	2%	21µM*	?
CSc1ccc(/C=N/NC(=O)c2ccccc2Cl)cc1	13µM*	-17	0%	5%	16µM*	24%
COc1ccc(NC(=O)c2ccc3c(c2)CCN3S(=O)(=O)c2ccccc2)cc1	?	-56*	-15%	0%	?	1%
CC1=CC2=NC(=O)/C(=C\c3cn(C)c4ccccc34)C(=N)N2O1	2%	-5	0%	-5%	-26%	2%
CN1CCN(c2ncnc3scc(-c4ccccc4Cl)c23)CC1	9.2µM*	?	-13%	2%	?	-6%
CC(=NC1CC1)c1c(-c2ccccc2)[nH]n(-c2nc3ccccc3s2)c1=O	22µM*	/	6%	5%	?	-4%
Cc1cc(C(C#N)c2ccccc2F)n2ncnc2n1 (centres undefined)	3%	88	9%	/	15%	?
COc1cc(CNc2ccc(N3CCOCC3)cc2)cc(Br)c1OC	16µM*	-15	-19%	5%	?	?
